Among the data in article PMC10812921, “Transcriptional Coactivator BOB1 (OBF1, OCA-B) Modulates the Specificity of DNA Recognition by the POU-Domain Factors OCT1 and OCT2 in a Monomeric Configuration” are binding signal values, retold here.

The target in test [1] is POU1 (OCT1 POU domain) (human, UniProt P14859 260-458). The experiment in a line: EMSA-SELEX-seq; no BOB1; 20 mM Tris-HCl pH 7.6, 140 mM NaCl, 10% glycerol, 0.5 mM EDTA, 0.05% Triton X-100, 0.1 mg/mL BSA, 0.1 mg/mL poly(dI-dC), 5 mM DTT, room temperature, 20 min; high values mean tight binding. As to conditions: protein: recombinant; dsDNA, one strand shown. The procedure, abridged: (§1)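 After expression in E. coli BL21, tagged POU-domain proteins were purified under denaturing conditions and then renatured. Each binding reaction held 30 ng protein and 300 ng of a PCR-amplified double-stranded random 35-nt library in 20 μL Tris–HCl pH 7.6 binding buffer, with or without 28 ng coactivator protein, for 20 min at RT. Bands holding complexes were cut from native 6% PAGE, eluted and PCR-amplified across four rounds, and the output was Illumina-sequenced. The value given for binding preference is the share, in percent, of sequenced 8-mers fitting a motif pattern.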
(In EMSA bound probe runs differently from free probe, usually more slowly.)

For test [2], the target named is T1, POU2 (OCT2 POU domain) (human, UniProt P09086 175-386).
T1 sequence: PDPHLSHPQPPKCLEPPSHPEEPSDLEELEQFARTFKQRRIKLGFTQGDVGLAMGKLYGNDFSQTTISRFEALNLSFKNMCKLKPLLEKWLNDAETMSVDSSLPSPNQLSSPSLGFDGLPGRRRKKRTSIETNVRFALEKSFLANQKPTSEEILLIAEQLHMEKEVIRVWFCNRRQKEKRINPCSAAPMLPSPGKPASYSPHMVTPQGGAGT
The test is described as above. The settings on record: protein: recombinant; dsDNA, one strand shown. The procedure, abridged:
as §1

Test [3] deals with POU1 (OCT1 POU domain);BOB1 (OBF1, OCA-B) (human;human, UniProt P14859;Q16633 260-458;1-256, |). Nature of the test: EMSA-SELEX-seq; with BOB1 (ternary complex band); 20 mM Tris-HCl pH 7.6, 140 mM NaCl, 10% glycerol, 0.5 mM EDTA, 0.05% Triton X-100, 0.1 mg/mL BSA, 0.1 mg/mL poly(dI-dC), 5 mM DTT, room temperature, 20 min; high values mean tight binding. The settings on record: protein: recombinant;recombinant; copies: 1;1; dsDNA, one strand shown. In a few lines:
as §1

The target in test [4] is T2, POU2 (OCT2 POU domain);BOB1 (OBF1, OCA-B) (human;human, UniProt P09086;Q16633 175-386;1-256, |).
T2 sequence 1: T1 sequence
T2 sequence 2: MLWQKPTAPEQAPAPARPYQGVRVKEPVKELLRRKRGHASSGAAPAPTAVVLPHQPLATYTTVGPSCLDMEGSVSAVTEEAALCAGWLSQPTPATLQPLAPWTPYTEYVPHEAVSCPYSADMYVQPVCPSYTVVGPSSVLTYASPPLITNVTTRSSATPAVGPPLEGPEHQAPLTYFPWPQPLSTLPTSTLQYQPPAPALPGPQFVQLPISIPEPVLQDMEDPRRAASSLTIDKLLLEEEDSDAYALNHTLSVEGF
The test is described as above. The settings on record: protein: recombinant;recombinant; copies: 1;1; dsDNA, one strand shown. The procedure, abridged: as §1

Sequence of POU1 (OCT1 POU domain) (P14859 260-458): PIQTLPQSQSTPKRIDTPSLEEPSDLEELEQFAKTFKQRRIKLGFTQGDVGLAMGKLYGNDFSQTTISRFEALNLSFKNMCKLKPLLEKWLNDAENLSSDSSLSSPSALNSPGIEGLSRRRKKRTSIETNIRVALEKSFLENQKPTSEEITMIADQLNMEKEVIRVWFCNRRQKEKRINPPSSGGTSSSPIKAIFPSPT

Turning to AGCTAAAG, the binding signal in test [1] is 0.0278 % of ANNNNAAN 8-mers; in test [2] it was 0.0282 % of ANNNNAAN 8-mers; in test [3] it was 0.0289 % of ANNNNAAN 8-mers; in test [4], 0.0256 % of ANNNNAAN 8-mers.

Take AGGCAAAC: the binding signal in test [1] was 0.0866 % of ANNNNAAN 8-mers; in test [2], 0.0512 % of ANNNNAAN 8-mers; in test [3] it was 0.157 % of ANNNNAAN 8-mers; in test [4], 0.0817 % of ANNNNAAN 8-mers.

In the case of AGCCCAAA, the binding signal is 0.0164 % of ANNNNAAN 8-mers in test [1], 0.0207 % of ANNNNAAN 8-mers in test [2], 0.0156 % of ANNNNAAN 8-mers in test [3] and 0.0157 % of ANNNNAAN 8-mers in test [4].

On to AAACAAAA, for which the binding signal was 0.156 % of ANNNNAAN 8-mers in test [1], 0.115 % of ANNNNAAN 8-mers in test [2], 0.256 % of ANNNNAAN 8-mers in test [3] and 0.14 % of ANNNNAAN 8-mers in test [4].

AAGACAAC: the binding signal in test [1] was 0.0168 % of ANNNNAAN 8-mers; in test [2], 0.019 % of ANNNNAAN 8-mers; in test [3], 0.0195 % of ANNNNAAN 8-mers; in test [4], 0.0157 % of ANNNNAAN 8-mers.

Consider AAGGTAAG, for which the binding signal was 0.0416 % of ANNNNAAN 8-mers in test [1], 0.0478 % of ANNNNAAN 8-mers in test [2], 0.0468 % of ANNNNAAN 8-mers in test [3] and 0.0545 % of ANNNNAAN 8-mers in test [4].

For ACAAAAAT, the binding signal was 0.0938 % of ANNNNAAN 8-mers in test [1], 0.0667 % of ANNNNAAN 8-mers in test [2], 0.114 % of ANNNNAAN 8-mers in test [3] and 0.0768 % of ANNNNAAN 8-mers in test [4].

Take ATCGTAAA: the binding signal in test [1] is 0.0553 % of ANNNNAAN 8-mers; in test [2] it was 0.0552 % of ANNNNAAN 8-mers; in test [3], 0.0531 % of ANNNNAAN 8-mers; in test [4] it was 0.0471 % of ANNNNAAN 8-mers.

Regarding AGCGAAAA, the binding signal in test [1] was 0.0389 % of ANNNNAAN 8-mers; in test [2], 0.0386 % of ANNNNAAN 8-mers; in test [3], 0.0418 % of ANNNNAAN 8-mers; in test [4], 0.033 % of ANNNNAAN 8-mers.

Turning to ACGGCAAA, the binding signal in test [1] is 0.0328 % of ANNNNAAN 8-mers; in test [2], 0.0305 % of ANNNNAAN 8-mers; in test [3], 0.0445 % of ANNNNAAN 8-mers; in test [4] it was 0.0371 % of ANNNNAAN 8-mers.

With AGCAGAAA, the binding signal in test [1] was 0.0374 % of ANNNNAAN 8-mers; in test [2], 0.0339 % of ANNNNAAN 8-mers; in test [3], 0.0336 % of ANNNNAAN 8-mers; in test [4] it was 0.0281 % of ANNNNAAN 8-mers.

For ATGACAAT, the binding signal in test [1] is 0.0576 % of ANNNNAAN 8-mers; in test [2], 0.0737 % of ANNNNAAN 8-mers; in test [3] it was 0.0453 % of ANNNNAAN 8-mers; in test [4] it was 0.0471 % of ANNNNAAN 8-mers.

As to ACAAAAAG, the binding signal in test [1] is 0.0549 % of ANNNNAAN 8-mers; in test [2] it was 0.0489 % of ANNNNAAN 8-mers; in test [3], 0.0683 % of ANNNNAAN 8-mers; in test [4], 0.0429 % of ANNNNAAN 8-mers.

On to ACGGGAAA, for which the binding signal in test [1] was 0.0492 % of ANNNNAAN 8-mers; in test [2], 0.0564 % of ANNNNAAN 8-mers; in test [3] it was 0.0496 % of ANNNNAAN 8-mers; in test [4] it was 0.0586 % of ANNNNAAN 8-mers.

Consider ATCTCAAC, for which the binding signal in test [1] is 0.0252 % of ANNNNAAN 8-mers; in test [2] it was 0.027 % of ANNNNAAN 8-mers; in test [3], 0.0254 % of ANNNNAAN 8-mers; in test [4], 0.0264 % of ANNNNAAN 8-mers.

ACGTGAAG: the binding signal is 0.0259 % of ANNNNAAN 8-mers in test [1], 0.0282 % of ANNNNAAN 8-mers in test [2], 0.0258 % of ANNNNAAN 8-mers in test [3] and 0.0305 % of ANNNNAAN 8-mers in test [4].

ACGAAAAG: the binding signal was 0.032 % of ANNNNAAN 8-mers in test [1], 0.0368 % of ANNNNAAN 8-mers in test [2], 0.046 % of ANNNNAAN 8-mers in test [3] and 0.0413 % of ANNNNAAN 8-mers in test [4].

AGTGAAAA: the binding signal in test [1] is 0.0698 % of ANNNNAAN 8-mers; in test [2], 0.0685 % of ANNNNAAN 8-mers; in test [3], 0.0956 % of ANNNNAAN 8-mers; in test [4] it was 0.0685 % of ANNNNAAN 8-mers.

On to AATATAAG, for which the binding signal is 0.101 % of ANNNNAAN 8-mers in test [1], 0.123 % of ANNNNAAN 8-mers in test [2], 0.0886 % of ANNNNAAN 8-mers in test [3] and 0.0966 % of ANNNNAAN 8-mers in test [4].

With ACATGAAC, the binding signal was 0.0244 % of ANNNNAAN 8-mers in test [1], 0.0334 % of ANNNNAAN 8-mers in test [2], 0.0304 % of ANNNNAAN 8-mers in test [3] and 0.019 % of ANNNNAAN 8-mers in test [4].

As for AGACTAAT, the binding signal in test [1] is 0.0744 % of ANNNNAAN 8-mers; in test [2], 0.102 % of ANNNNAAN 8-mers; in test [3], 0.0507 % of ANNNNAAN 8-mers; in test [4], 0.066 % of ANNNNAAN 8-mers.

As to AATGCAAA, the binding signal in test [1] is 1.36 % of ANNNNAAN 8-mers; in test [2], 1.1 % of ANNNNAAN 8-mers; in test [3] it was 2.58 % of ANNNNAAN 8-mers; in test [4] it was 3.21 % of ANNNNAAN 8-mers.

On to AGATGAAG, for which the binding signal in test [1] was 0.0328 % of ANNNNAAN 8-mers; in test [2], 0.0368 % of ANNNNAAN 8-mers; in test [3], 0.0316 % of ANNNNAAN 8-mers; in test [4] it was 0.0297 % of ANNNNAAN 8-mers.

As for ACAGCAAA, the binding signal in test [1] was 0.0248 % of ANNNNAAN 8-mers; in test [2] it was 0.0213 % of ANNNNAAN 8-mers; in test [3], 0.0359 % of ANNNNAAN 8-mers; in test [4], 0.0347 % of ANNNNAAN 8-mers.

Regarding AAGCCAAA, the binding signal is 0.0305 % of ANNNNAAN 8-mers in test [1], 0.0414 % of ANNNNAAN 8-mers in test [2], 0.0464 % of ANNNNAAN 8-mers in test [3] and 0.0256 % of ANNNNAAN 8-mers in test [4].

ACATGAAG: the binding signal was 0.0378 % of ANNNNAAN 8-mers in test [1], 0.0449 % of ANNNNAAN 8-mers in test [2], 0.03 % of ANNNNAAN 8-mers in test [3] and 0.0355 % of ANNNNAAN 8-mers in test [4].

Take AAGAGAAG: the binding signal is 0.0339 % of ANNNNAAN 8-mers in test [1], 0.0403 % of ANNNNAAN 8-mers in test [2], 0.0402 % of ANNNNAAN 8-mers in test [3] and 0.0438 % of ANNNNAAN 8-mers in test [4].

Regarding AGCGAAAT, the binding signal is 0.0526 % of ANNNNAAN 8-mers in test [1], 0.0627 % of ANNNNAAN 8-mers in test [2], 0.0492 % of ANNNNAAN 8-mers in test [3] and 0.0619 % of ANNNNAAN 8-mers in test [4].

AATGCAAT: the binding signal was 0.0862 % of ANNNNAAN 8-mers in test [1], 0.0949 % of ANNNNAAN 8-mers in test [2], 0.089 % of ANNNNAAN 8-mers in test [3] and 0.0916 % of ANNNNAAN 8-mers in test [4].

Take AGAATAAG: the binding signal is 0.0686 % of ANNNNAAN 8-mers in test [1], 0.101 % of ANNNNAAN 8-mers in test [2], 0.0527 % of ANNNNAAN 8-mers in test [3] and 0.0702 % of ANNNNAAN 8-mers in test [4].

Take ACGATAAT: the binding signal in test [1] is 0.0896 % of ANNNNAAN 8-mers; in test [2], 0.123 % of ANNNNAAN 8-mers; in test [3], 0.0535 % of ANNNNAAN 8-mers; in test [4], 0.085 % of ANNNNAAN 8-mers.

As for AGCGCAAC, the binding signal in test [1] was 0.0103 % of ANNNNAAN 8-mers; in test [2], 0.0104 % of ANNNNAAN 8-mers; in test [3] it was 0.0125 % of ANNNNAAN 8-mers; in test [4] it was 0.0107 % of ANNNNAAN 8-mers.
